According to PubChem BioAssay AID1159580 (chemical genetic matrix, 2015):
Where “and” joins values, the source holds several entries; their conditions need not be identical. Equal values may be shown once. Out of some 5,500 compounds screened, about 2,000 (36%) were called active. Another 18% or so got no clear call; they are omitted. No stated cut-off is given here; in the data, active means normalized growth mostly below about 0.91 (no sharp cut-off); inconclusive means no clear call, values can overlap the other calls; inactive means mostly above about 0.92. The list shows a part of the results.

Assay: chemical genetic growth profiling, strain panel (AID 1159580);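 further: tested at 20 µM; growth read once vehicle control cultures reached saturation at 30 °C; 1 = growth at the plate median or of vehicle wells; lower values mean less growth of the strain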
Conditions: S. cerevisiae deletion strains, growth OD

Measured: normalized growth

CC(=O)N=c1sc(S(N)(=O)=O)nn1C
inactive: locus YAL013W, strain DEP1, active compounds read low 1.01 | locus YAL021C, strain ccr4, active compounds read low 1.01 | locus YAL026C, strain drs2, active compounds read low 1.01 | locus YAL030W, strain snc1, active compounds read low 1 | locus YBL061C, strain skt5, active compounds read low 1.01 | locus YBR009C, strain hhf1, active compounds read low 1 | locus YBR021W, strain FUR4, active compounds read low 1.02 | locus YBR023C, strain chs3, active compounds read low 1.01 | locus YBR171W, strain sec66, active compounds read low 1.03 | locus YBR229C, strain ROT2, active compounds read low 1.01 | locus YBR231C, strain swc5, active compounds read low 1.02 | locus YBR279W, strain paf1, active compounds read low 1.01 | locus YCL011C, strain gbp2, active compounds read low 1.01 | locus YCL016C, strain dcc1, active compounds read low 1.01 | locus YCL029C, strain bik1, active compounds read low 0.995 | locus YCL061C, strain MRC1, active compounds read low 1.01 | locus YCL069W, strain vba3, active compounds read low 1.01 | locus YCR088W, strain abp1, active compounds read low 1.01 | locus YDL005C, strain med2, active compounds read low 1.01 | locus YDL035C, strain GPR1, active compounds read low 1.03 | locus YDL040C, strain nat1, active compounds read low 0.999 | locus YDL074C, strain BRE1, active compounds read low 0.995 | locus YDL101C, strain DUN1, active compounds read low 1.01 | locus YDL134C, strain PPH21, active compounds read low 1.02 | locus YDL185W, strain tfp1, active compounds read low 1.01 | locus YDL192W, strain arf1, active compounds read low 1.01 | locus YDR001C, strain nth1, active compounds read low 1 | locus YDR069C, strain doa4, active compounds read low 1.01 | locus YDR101C, strain arx1, active compounds read low 1 | locus YDR137W, strain rgp1, active compounds read low 1.04 | locus YDR150W, strain NUM1, active compounds read low 1 | locus YDR159W, strain sac3, active compounds read low 0.998 | locus YDR162C, strain NBP2, active compounds read low 1.02 | locus YDR195W, strain ref2 0.991 | locus YDR297W, strain sur2, active compounds read low 1 | locus YDR318W, strain mcm21, active compounds read low 1.02 | locus YDR334W, strain swr1, active compounds read low 1.01 | locus YDR335W, strain msn5, active compounds read low 1.01 | locus YDR388W, active compounds read low 1.01 | locus YDR392W, strain spt3, active compounds read low 1.02 | locus YDR502C, strain sam2, active compounds read low 0.998 | locus YEL003W, strain gim4, active compounds read low 1.01 | locus YEL037C, strain rad23, active compounds read low 1 | locus YEL061C, strain CIN8 (second series), active compounds read low 1.01 | locus YEL061C, strain CIN8, active compounds read low 1 | locus YER015W, strain faa2, active compounds read low 0.989 | locus YER016W, strain bim1, active compounds read low 1.01 | locus YER110C, active compounds read low 1.02 | locus YER111C, strain swi4, active compounds read low 0.994 | locus YER155C, strain BEM2 (second series), active compounds read low 1.02 | locus YER155C, strain BEM2, active compounds read low 1 | locus YER167W, strain BCK2, active compounds read low 1.02 | locus YFR010W, strain ubp6, active compounds read low 1.02 | locus YGL078C, strain dbp3, active compounds read low 1 | locus YGL086W, strain mad1, active compounds read low 0.998 | locus YGL167C, strain pmr1, active compounds read low 1.01 | locus YGL173C, strain kem1, active compounds read low 1.01 | locus YGL227W, strain vid30, active compounds read low 1.01 | locus YGL240W, strain doc1, active compounds read low 1.03 | locus YGL248W, strain PDE1, active compounds read low 0.997 | locus YGL253W, strain hxk2, active compounds read low 1.02 | locus YGR135W, strain pre9, active compounds read low 1.06 | locus YGR252W, strain gcn5, active compounds read low 1.01 | locus YHR013C, strain ard1, active compounds read low 1.03 | locus YHR027C, strain rpn1, active compounds read low 1.02 | locus YHR030C, strain SLT2, active compounds read low 1 and 1.06 | locus YHR079C, strain IRE1 (second series), active compounds read low 1.01 | locus YHR079C, strain IRE1, active compounds read low 1.06 | locus YHR094C, strain hxt1, active compounds read low 1.01 | locus YHR129C, strain ARP1, active compounds read low 1.02 | locus YHR142W, strain chs7, active compounds read low 1.02 | locus YHR200W, strain rpn10, active compounds read low 1.01 | locus YIL066C, strain RNR3, active compounds read low 1 | locus YIL073C, strain SPO22, active compounds read low 1.07 | locus YIL125W, strain kgd1, active compounds read low 0.997 | locus YIR030C, strain dcg1, active compounds read low 0.996 | locus YJL092W, strain hpr5, active compounds read low 1.02 | locus YJL095W, strain BCK1 (second series), active compounds read low 1.01 | locus YJL095W, strain BCK1, active compounds read low 0.989 and 1.05 | locus YJL115W, strain asf1, active compounds read low 1.01 | locus YJL129C, strain trk1, active compounds read low 1 | locus YJL134W, strain LCB3, active compounds read low 1.01 | locus YJL154C, strain vps35, active compounds read low 1 | locus YJL164C, strain tpk1, active compounds read low 1.01 | locus YJL166W, strain qcr8, active compounds read low 0.998 | locus YJL168C, strain set2, active compounds read low 1.01 | locus YJL187C, strain SWE1 (second series), active compounds read low 0.984 | locus YJL187C, strain SWE1, active compounds read low 1.01 | locus YJR043C, strain POL32, active compounds read low 0.986 | locus YJR066W, strain TOR1, active compounds read low 0.984
